# Screening data (PubChem BioAssay)
# In the library only some 2.6% were active in any assay of this set; here they are far more common.
# TWEAK Fn14 block = inhibitors of TWEAK-Fn14 signaling, primary screen, luciferase reporter cells, uHTS; TWEAK-stimulated Fn14 reporter cells, luciferase luminescence, 8 h; inhibition, % at 10 µM; hit rate 2% among 360,000; AID 1159606, 2016; in the data active = inhibition above about 50%
# CF NFkB inh = inhibitors of PAF-induced NF-kB signaling, primary screen, cell-based, GFP fluorescence, uHTS | KKLEB NF-kB-GFP reporter, GFP fluorescence overnight | inhibition, % at 5 µM | hit rate 0.86% among 360,000;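 active = at least 50% inhibition at 5 µM, scaled per plate between neutral and stimulator controls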;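 note: PAF is a Pseudomonas aeruginosa culture filtrate used as stimulus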
# LGR2 inh = inhibitors of bursicon-induced LGR2 CRE-luciferase signal, primary screen, cell-based, HEK293, CRE-luciferase reporter, bursicon stimulation; AID 720647, 2013; inhibition, % at 9.99 µM; hit rate 0.35% among 380,000; Drosophila bursicon receptor LGR2 (rickets); bursicon-stimulated, 4 h;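 active = drop in luminescence signal, shown as inhibition above about 50% in the replicate tests, limit read from the data, passing the limit was not always enough; inconclusive = probably only some replicates passing the limit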;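 note: agonist challenge used bursicon conditioned medium at about half maximal strength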
# EWS-Fli block = EWS/Fli-driven NR0B1 reporter inhibitors, primary screen, A673 cells, NR0B1 luciferase, luminescence, MLPCN library; hit rate 0.67% among 350,000; viability-normalised; AID 651661, 2012; inhibition, % at 12.6 µM;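 active = mean inhibition of at least 50% after viability correction, with every replicate also passing that limit; inconclusive = mean reaches 50% but only one of two replicates passes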;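 note: firefly luciferase signal divided by Alamar Blue viability fluorescence both relative to DMSO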
# KKLEB cytotox = cytotoxicity in KKLEB CF airway cells, primary screen, cytotoxicity control for CF NF-kB inhibitor project, cell-based, uHTS, fluorescence assay plates. KKLEB CF airway cells viability, ATPlite luminescence, overnight; stronger effect = lower value; cells stimulated with P. aeruginosa culture filtrate. activity change (cytotoxicity), % at 5 µM. hit rate 0.36% among 360,000;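 active = corrected activity change at or below -50% at 5 µM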
# TROY NFkB inh = inhibitors of TROY-driven NF-kB signaling, primary screen, Q293 LMP1-TROYcd cells, NF-kB luciferase, uHTS; Q293 LMP1-TROYcd NF-kB luciferase reporter, 4 h; inhibition, % at 10 µM; hit rate 0.98% among 360,000; AID 1347056, 2019;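 active = compounds whose plate-normalised and pattern-corrected inhibition of the luciferase reporter signal at the single screening dose is 50% or more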
# Hits are given with their value; . = inactive; ? = inconclusive; / = not tested or not shown.
SMILES,TWEAK Fn14 block,CF NFkB inh,LGR2 inh,EWS-Fli block,KKLEB cytotox,TROY NFkB inh
Cc1cc2ncc(-c3ccccc3)nc2cc1C,.,.,.,.,.,.
Cc1nc(NC(=O)c2ccccc2)sc1-c1csc(NCc2ccccc2)n1,.,.,/,/,.,.
C[C@H](CO)N1C[C@H](C)[C@H](CN(C)CC2CCCCC2)OCCCC[C@H](C)Oc2ccc(NC(=O)Nc3cccc4ccccc34)cc2C1=O,/,/,.,92,/,/
O=S(=O)(CCN1CCCCC1)CCS(=O)(=O)CCN1CCCCC1,.,.,.,.,.,61
CCCNC(=O)N(C)C[C@H]1Oc2cc(-c3ccccc3)ccc2S(=O)(=O)N([C@@H](C)CO)C[C@H]1C,/,/,.,.,/,/
CCc1ccc(NC(=O)c2ccc(F)c(S(=O)(=O)N(CC)c3ccccc3)c2)cc1,.,.,.,/,.,.
COc1cc(C(=O)Nc2nc(-c3ccc(F)cc3)cs2)ccc1OCC(=O)N1CCOCC1,.,.,.,.,.,.
COc1ccc(-c2c(C#Cc3ccsc3)c3cc(-c4cccc5[nH]ccc45)ccc3n2C)cc1,.,.,.,.,.,.
CNC[C@H]1OCCCC[C@H](C)Oc2ccc(NS(=O)(=O)c3cn(C)cn3)cc2C(=O)N([C@H](C)CO)C[C@@H]1C,/,/,.,.,/,/
O=c1cc(-c2ccccc2)[nH]c2nc3ccccc3n12,55,.,/,/,.,.
C#CCn1c(=NC(=O)c2ccc(S(=O)(=O)N3CCc4ccccc4C3)cc2)sc2cc(S(N)(=O)=O)ccc21,.,52,/,/,-53,.
NC(N)=N/N=C/c1cc([N+](=O)[O-])ccc1O,.,.,.,/,.,.
C/C=C/c1ccc([C@H]2[C@H](CO)N3CCCCN(S(=O)(=O)c4ccc(F)cc4)C[C@@H]23)cc1,/,/,.,.,/,/
COc1cc2c(cc1OC)C(c1ccc(-c3ccc(Cl)cc3Cl)o1)=NCC2,50,.,/,/,.,.
COc1ccc(CCC(=O)NNC(=O)c2ccc(F)cc2)cc1,53,.,.,.,.,.
COc1cc(NS(C)(=O)=O)ccc1Nc1c2ccccc2nc2ccccc12,.,.,.,58,.,.
CC1(C(=O)NCCc2ccccc2)Cc2c(-c3ccc4c(c3)OCO4)ccnc2O1 (stereo unspecified),.,.,.,58,.,.
CC(C)n1c(O)c(/C=C2\C=NN=C2c2ccccc2)sc1=S,.,58.4,.,.,.,.
C[C@H](CO)N1C[C@H](C)[C@@H](CN(C)S(=O)(=O)c2cccc(F)c2)Oc2ncc(C#CC3CCCC3)cc2C1=O,/,/,.,.,/,/
COc1ccc(S(=O)(=O)N(C)C[C@@H]2OCCCC[C@H](C)Oc3ccc(NS(=O)(=O)c4ccc(F)cc4)cc3C(=O)N([C@H](C)CO)C[C@@H]2C)cc1,/,/,.,.,/,/
COCCNc1nc(N)c([N+](=O)[O-])c(NC2CCCCC2)n1,.,.,.,.,.,.
CCN1CCN(c2oc(-c3ccc(OC)cc3)nc2C#N)CC1,.,.,/,/,.,.
N#C/C(=C\Nc1ccc2c(c1)OCCO2)c1nc2ccccc2[nH]1,61.5,.,/,/,.,66.4
COc1cc(N2C(=O)C=CC2=O)ccc1N1C(=O)C=CC1=O,.,78.4,/,60.4,.,.
COc1ccc(CN(C)C[C@H]2OCCCC[C@@H](C)Oc3ccc(NC(=O)Nc4ccc(C(F)(F)F)cc4)cc3C(=O)N([C@H](C)CO)C[C@H]2C)cc1,/,/,/,56,/,/
O=C1c2ccccc2-c2onc3ccc(Oc4ccccc4)c1c23,56,85,.,/,-83,.
N#Cc1c(N)n(C2CCCCC2)c2nc3ccccc3nc12,.,.,.,/,.,72
